# According to PubChem BioAssay AID1240 (Sanford-Burnham Center for Chemical Genomics, 2008):
# The whole screen tested about 50,000 compounds, of which about 800 (1.6%) showed an effect of 50% or more. For the sample, strong results were picked, then their nearest neighbours and some compounds at random.
# Target: Bcl-2-like protein 10 (Homo sapiens) (UniProt Q9HD36)
# Assay: TR3 peptide-Bcl-B binding displacers, biochemical primary FP assay, phenotype converters (AID 1240);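 note: 0% = Bcl-B with tracer peptide and DMSO and 100% = tracer peptide lacking Bcl-B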
# Conditions: GST-Bcl-B / FITC-TR3 peptide fluorescence polarization; stronger effect = higher value; compound at 3.75 mg/L
# Bcl-2-like protein 10 (Homo sapiens), sequence (Q9HD36 whole entry, looked up): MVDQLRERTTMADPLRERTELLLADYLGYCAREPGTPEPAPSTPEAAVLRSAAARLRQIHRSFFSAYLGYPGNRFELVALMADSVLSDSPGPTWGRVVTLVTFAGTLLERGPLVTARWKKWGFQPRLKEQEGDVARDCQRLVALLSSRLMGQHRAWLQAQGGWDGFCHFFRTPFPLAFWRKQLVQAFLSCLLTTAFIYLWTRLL
row,SMILES,displacement
1,Cc1cc(C)cc(N2C(=O)NC(=O)/C(=C\c3ccc(F)cc3)C2=O)c1,7.7%
2,COc1ccc(CN=Cc2c(O)n(-c3ccc(Cl)cc3)c(=O)[nH]c2=O)cc1,-6.6%
3,CC1CCN(C2=NC(=O)/C(=C/c3ccc(N(C)C)cc3)S2)CC1,157%
4,Cc1cccc(-n2c(C)cc(C=C3C(=O)NC(=S)NC3=O)c2C)c1,72.3%
5,Cc1cccc(NC(=O)CN(c2cccc(Cl)c2)S(C)(=O)=O)c1,3.9%
6,COc1ccc(Cl)cc1N=CC1=C(O)CC(C)(C)CC1=O,3.1%
7,N#CC(C#N)=Cc1ccc(-c2ccc(Cl)c(C(=O)O)c2)o1,0.6%
8,COc1ccc(CSCC(=O)O)cc1C(=O)O,-8.5%
9,CCOC(=O)c1c(C)n(C)c2c1cc(O)c1ccccc12,-0.3%
10,Oc1ccc(Br)cc1CN1CCN(Cc2c[nH]c3ccccc23)CC1,-2.7%
11,C=CCc1ccccc1OCCOc1ccc(Br)cc1/C=C1/SC(=S)N(C)C1=O,-1.8%
12,Cn1nnnc1SCC(=O)Nc1ccccc1,4.1%
13,Cc1ccc2nsnc2c1NC(=O)c1ccc(-c2cccc(Cl)c2)o1,1.4%
14,Cn1c(-n2c(CCN3C(=O)c4ccccc4C3=O)nc3ccccc3c2=O)nc2ccccc21,66.3%
15,O=C(NCC1CCS(=O)(=O)C1)OC1CCCCC1 (stereo not given),2%
16,NC(=O)c1cccc(N=Cc2c(O)ccc3ccccc23)c1,-0.3%
17,COc1ccc(C2/C(=C(\O)c3ccc(Cl)cc3)C(=O)C(=O)N2c2cccnc2)c(OC)c1 (stereo not given),-7.1%
18,C/C(=N\NC(=O)c1cc(C23CC4CC(CC(C4)C2)C3)[nH]n1)c1ccc(N)cc1,-8.7%
19,NNC(=O)COc1ccc2c(c1Br)CCCC2,-25.1%
20,CCOc1ccc(/C=C2/SC(=S)N(CN3CCOCC3)C2=O)cc1,8.8%
21,CC1=C(C(=O)OCCc2ccccc2)C(c2ccccc2Cl)CC(=O)N1 (stereo not given),-7.2%
22,O=C1NC(=Nc2ccc(Cl)cc2)SC1Cc1cccc([N+](=O)[O-])c1 (stereo not given),-4.7%
23,COc1ccc(C2CC(O)C(C)C(c3ccc(OC)cc3)N2)cc1 (stereo not given),7.8%
24,CCOc1ccc(/C=C/C(=O)c2ccc(F)cc2)cc1,-0.4%

row,SMILES,displacement
1,CCOc1cccc(/C=C2/SC(=S)NC2=O)c1O,5.7%
2,Cc1ccc2c(Cl)c(C(=O)NCC3CCCO3)sc2c1 (stereo not given),-20.5%
3,COc1ccc(/C=C2\SC(N)=NC2=O)cc1,124%
4,O=C(Oc1cccc(/C=C2/SC(=S)N(c3ccccc3)C2=O)c1)c1ccco1,-17.2%
5,C=CCN1C(=O)/C(=C\c2ccc(OCc3ccccc3Cl)cc2)SC1=S,95.7%
6,C=CCN1C(=O)/C(=C\c2ccc(OCc3cccc4ccccc34)cc2)SC1=S,87.1%
7,O=c1/c(=C/c2ccc([N+](=O)[O-])cc2)sc2nc3ccccc3n12,86.7%
8,CCOc1cc(/C=C2\SC(=S)N(Cc3ccco3)C2=O)ccc1O,-18.8%
9,CCOC(=O)/C(C#N)=C/c1ccc(OCc2c(C)no[n+]2[O-])cc1,-1.9%
10,Cc1ccc(/C(=N\S(=O)(=O)c2cccc([N+](=O)[O-])c2)Nc2ccccc2)cc1,13.2%
11,O=C(Nc1ccc(N2CCOCC2)cc1)c1ccc(-c2ccc(Cl)cc2Cl)o1,-4.5%
12,COCCCNC(=O)c1ccc(C(=O)NCCCOC)cc1,-6.5%
13,COc1cc(C2C3=C(CC(C)(C)CC3=O)OC3=C2C(=O)CC(C)(C)C3)cc(OC)c1OC(C)=O,-1.3%
14,O=C(CSc1ccccn1)Nc1ccc2c(c1)C(=O)c1ccccc1C2=O,54.6%
15,COc1ccc(/C=C2\C=C(c3ccc(Cl)cc3)OC2=O)cc1OC,147%
16,c1ccc(C2=Nc3ccccc3NC(c3ccccc3)C2)cc1 (stereo not given),-26.7%
17,Cc1ccc(CNC(=O)C(=O)NC(C)C)cc1,4.4%
18,Cc1ccc2nc(-c3ccc(C)c(NC(=O)c4ccc5ccccc5c4)c3)oc2c1,-11.3%
19,O=C(NCCO)/C(=C/c1cccc([N+](=O)[O-])c1)NC(=O)c1cccs1,0%
20,COc1ccc(N2C(=O)c3cccc4c(N5CCNCC5)ccc(c34)C2=O)cc1,37.2%
21,CCOC(=O)C1=C(O)/C(=C\c2ccccc2[N+](=O)[O-])N=C1C,15.7%
22,O=C(O)CCCCCCCCCCN1C(=O)/C(=C/c2cccc(Br)c2)SC1=S,-3.4%
23,CCOC(=O)C1=C(O)/C(=C/c2ccc(Cl)cc2)SC1=Nc1cccc2ccccc12,-11.7%
24,CC(=O)Nc1ccc(/C=C(/C#N)C(=O)N/N=C/c2ccc(NC(C)=O)cc2)cc1,110%

row,SMILES,displacement
1,COc1cccc(OCCOc2cccc(/C=c3\sc4nc5ccccc5n4c3=O)c2)c1,4.4%
2,O=c1[nH]c(=O)n(-c2ccc(Cl)cc2)c(O)c1/C=C1/C=CC=N1,-46%
3,CC(C)(C)C(=O)Nc1cccc(C(=O)NCc2ccc(CNC(=O)c3cccc(NC(=O)C(C)(C)C)c3)cc2)c1,9.9%
4,Cc1ccc(C=Nc2ccc(F)cc2)o1,4.1%
5,COc1ccc(-c2ccc(/C=C3\C(=O)NC(=O)N(c4ccc(Cl)cc4)C3=O)o2)c([N+](=O)[O-])c1,47%
6,CC(C)CN1C(=O)/C(=C/c2cccc3ccccc23)SC1=S,8.3%
7,Cc1cc(/C=C2/SC(=O)NC2=O)c(C)n1-c1cccc(Cl)c1,18.6%
8,CC(C)C1=NN2C(=N)/C(=C/c3ccc(-c4cccc(C(=O)O)c4)o3)C(=O)N=C2S1,-26.4%
9,O=C(c1nn2c(C(F)(F)F)cc(-c3ccco3)nc2c1Cl)N1CCN(Cc2ccccc2)CC1,1.1%
10,Cc1ccc(-c2ccc(C=C3C(=O)NC(=O)NC3=O)o2)c([N+](=O)[O-])c1,1.3%
11,O=C1NC(=O)N(c2ccc(Cl)cc2)C(=O)/C1=C\c1ccc(-c2ccc(C(=O)O)c(Cl)c2)o1,-7.8%
12,COc1cc(OC)cc(C(=O)Nc2ccc3oc(-c4ccc(I)cc4)nc3c2)c1,-5.8%
13,O=C(Nc1cc(NC(=O)c2ccccc2)cc(C(=O)Nc2nccs2)c1)c1ccccc1,4.4%
14,COc1cc2nnc(/C=C/C(C)=O)c(-c3ccc(C)o3)c2cc1OC,48%
15,CCC1=NN2C(=N)/C(=C/c3ccc(-c4ccc(C)c(Cl)c4)o3)C(=O)N=C2S1,3.9%
16,COc1ccc(-c2nc3c(n2O)CCC/C3=N\O)cc1OC,16.6%
17,O=C1c2cccc([N+](=O)[O-])c2C(=O)N1c1ccncc1,-2.3%
18,Cc1n[nH]c(C)c1Sc1ccccc1N=Cc1cc([N+](=O)[O-])ccc1O,3.6%
19,CCOC(=O)c1ccc(-c2ccc(/C=C3/SC(N)=NC3=O)o2)cc1,-27.3%
20,CCOc1cc(C=C2C(=O)NC(=O)NC2=O)ccc1OCc1c(C)no[n+]1[O-],108%
21,COc1cccc2cc(-c3nc(-c4ccccc4)cs3)c(=O)oc12,7.8%
22,Cc1nc2sc(C(=O)c3ccc(Br)cc3)c(N)c2c(C)c1C,132%
